Laboratory results: the supplement of paper PMC5662767
Structures can show the parent of a compound that is named as a salt.

System: Drosophila S2 cl14 SmoIP sensor cells
Assay: normalized SmoIP GFP fluorescence (untreated unstimulated = 0%, untreated Hh-stimulated = 100%); higher = more Smo activation sensor fluorescence
Details: compound concentration: 2 uM, 24 h
[1] = stimulation: Hh conditioned medium (+Hh)
[2] = stimulation: mock conditioned medium (-Hh)
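Further: flow cytometry read-out as median GFP intensity of gated cells, compounds added 30 min before Hh-conditioned or mock medium, mock-treated cells serving as unstimulated baseline.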

| SMILES | normalized SmoIP GFP fluorescence [1] [%] | normalized SmoIP GFP fluorescence [2] [%] |
| --- | --- | --- |
| COc1ccc(-c2ccc3c(N4CCOC[C@@H]4C)nc(N4CCOC[C@@H]4C)nc3n2)cc1CO | 61.4 | -2.96 |
| O=C(/C=C/c1ccc(O)c(O)c1)c1ccc(O)cc1O [butein] | 77.1 | 3.58 |
| COc1ccc(COc2cc3oc(=O)c4cc(C(C)O)ccc4c3cc2OC)cc1 (stereo not given) [Palomid-529-P529] | 134 | -15.8 |
| COc1cc2c(cc1Cc1cccc(Cl)c1F)c(=O)c(C(=O)O)cn2[C@H](CO)C(C)C [Elvitegravir] | 143 | -9.22 |
| CC[C@H](C)C(=O)O[C@@H]1C[C@@H](C)C=C2C=C[C@H](C)[C@@H](CC[C@@H]3C[C@@H](O)CC(=O)O3)[C@H]21 [lovastatin-mevacor] | 123 | -14.7 |
| CC1(C)Cc2c(-c3ccccc3)c(-c3ccc(Cl)cc3)c(CC(=O)O)n2C1 [licofelone] | 121 | -11.2 |
| Cc1cc(N2CCOCC2)ccc1Nc1nc(NC2CCCCC2)c2[nH]cnc2n1 | 93.8 | -2.64 |
| C[C@H](Oc1cc(-c2cnn(C3CCNCC3)c2)cnc1N)c1c(Cl)ccc(F)c1Cl [s-crizotinib] | 114 | 7.39 |
| CC(C)[C@H](C(=O)Nc1ccc(C(=O)NO)cc1)c1ccccc1 | 299 | 60.6 |
| CN(C)C(=O)C(CCN1CCC(O)(c2ccc(Cl)cc2)CC1)(c1ccccc1)c1ccccc1 [Loperamide-hydrochloride] | 106 | 7.46 |
| CNC(=O)c1cc(Oc2ccc(NC(=O)Nc3ccc(Cl)c(C(F)(F)F)c3)cc2)ccn1 [Sorafenib-Tosylate] | 112 | 47.1 |
| CCOC(=O)[C@H](CCc1ccccc1)N[C@@H](C)C(=O)N1[C@@H](C(=O)O)C[C@@H]2CCC[C@@H]21 [Ramipril(Altace)] | 137 | -16.3 |
| CC(C)(O)[C@H]1CC[C@@](C)([C@H]2[C@@H](O)C[C@@]3(C)[C@@H]4C[C@H](O[C@@H]5O[C@H](CO)[C@@H](O)[C@H](O)[C@H]5O)[C@H]5C(C)(C)[C@@H](O[C@@H]6OC[C@@H](O)[C@H](O)[C@H]6O)CC[C@@]56C[C@@]46CC[C@]23C)O1 [astragaloside-a] | 120 | -16.8 |
| CCN(CC)CCCC(C)Nc1nc(C)cc(Nc2ccc3nc(C)cc(N)c3c2)n1 (stereo not given) | 112 | -4.53 |
| CCOc1cc2ncc(C#N)c(Nc3ccc(F)c(Cl)c3)c2cc1NC(=O)/C=C/CN(C)C [Pelitinib] | 197 | 9.86 |
| O=C(O)c1ccc(N2C(=O)/C(=C\c3ccc(-c4ccc([N+](=O)[O-])cc4)o3)C=C2c2ccccc2)cc1 [4e1rcat] | 105 | -0.265 |
| O=c1ncn2nc(Sc3ccc(F)cc3F)ccc2c1-c1c(Cl)cccc1Cl | 79.3 | -2.64 |
| COc1cc(Br)c(Nc2nc(-c3c(C)nc4ncccn34)cs2)c(Br)c1 | 110 | 5.12 |

| SMILES | normalized SmoIP GFP fluorescence [1] [%] | normalized SmoIP GFP fluorescence [2] [%] |
| --- | --- | --- |
| C#Cc1cccc(Nc2ncnc3cc(OC)c(OCCCCCCC(=O)NO)cc23)c1 | 128 | 29.7 |
| COc1cccc(C=NCCN=Cc2cccc(OC)c2[O-])c1[O-].[Cl-].[Mn+3] | 114 | -2.2 |
| CC(=O)Oc1cc(C(F)(F)F)ccc1C(=O)O [triflusal] | 111 | -4.58 |
| CNC(=O)CN1CCC(Oc2cc3c(Nc4cccc(Cl)c4F)ncnc3cc2OC)CC1 | 112 | -3.72 |
| COc1ccc(CNCc2cccc3ccccc23)cc1 | 111 | -2.82 |
| Cc1cnc(NC(=O)Nc2cc(Br)c(C)cc2OC[C@@H]2CNCCO2)cn1 | 112 | -14.5 |
| Cc1cc(OCc2nnc(SC3CCCC3)n2-c2cccnc2)ccc1-c1ccc(S(C)(=O)=O)cc1 | 96.7 | 13.7 |
| NC(=O)c1ccc(-c2nc(-c3ccccn3)c(-c3ccc4c(c3)OCO4)[nH]2)cc1 | 130 | -2.96 |
| C/C=C1\[C@H]2C=C(C)C[C@]1(N)c1ccc(=O)[nH]c1C2 [(-)-Huperzine-A] | 139 | -7.42 |
| O=C(c1cncc(Br)c1)N1CCC(N2CCCC2)CC1 | 98.8 | 1.35 |
| CN(NC(=O)CC(=O)NN(C)C(=S)c1ccccc1)C(=S)c1ccccc1 [Elesclomol] | 145 | 17.1 |
| O=C(NCc1ccccc1)c1csc(Nc2ccncn2)n1 [Thiazovivin] | 72.7 | -11.6 |
| CNCc1ccc(-c2cc(-c3nc(-c4ccc(S(=O)(=O)C(C)C)cc4)cnc3N)on2)cc1 | 123 | 28.9 |
| C[C@H](NC(=O)Cc1cc(F)cc(F)c1)C(=O)N[C@H](C(=O)OC(C)(C)C)c1ccccc1 | 146 | 4.93 |
| CC1(C)CCC(CN2CCN(c3ccc(C(=O)NS(=O)(=O)c4ccc(NCC5CCOCC5)c([N+](=O)[O-])c4)c(Oc4cnc5[nH]ccc5c4)c3)CC2)=C(c2ccc(Cl)cc2)C1 | 104 | -2.82 |
| Cc1cnc(Nc2ccc(N3CCN(C)CC3)cc2)nc1Nc1cccc(S(=O)(=O)NC(C)(C)C)c1 | 159 | -5.35 |
| C[C@H](N[C@@H](CCc1ccccc1)C(=O)O)C(=O)N1CCC[C@H]1C(=O)O [Enalaprilat] | 117 | -0.265 |
